SW480 rerep = A quantitative high throughput screen for small molecules that induce DNA re-replication in SW480 colon adenocarcinoma cells. SW480 DNA re-replication, Hoechst DNA content imaging, 48 h. Potency, µM (doses to about 46.1 µM), for inactives: at the highest dose re-replication activation, usual class: activators. 340,000 tested, 1.8% active. AID 624297, 2012; also: % of control where 0% means no effect; nearly all actives have a fitted effect of over 55% in size
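Image-based read-out: total Hoechst fluorescence of nuclei (405 nm excitation, 500-530 nm emission), with hits raising the fraction of high-intensity nuclei. SW480 colon cells incubated 48 hr with compounds at 37 C.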
HT1080 IDH1KD tx = qHTS for induction of synthetic lethality in tumor cells producing 2HG: qHTS for the HT-1080-IDH1KD cell line. HT-1080 IDH1 knockdown viability, ATP luminescence, 48 h. Potency, µM (highest dose often 46.1 µM), inactives show top-dose activity, negative = toxicity, most hits filed as cytotoxic. 360,000 tested, 2% active. AID 686971, 2013;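 also: 0% = DMSO wells and -100% = cell-free medium wells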
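After a 2 h attachment period, IDH1KD HT-1080 cells took pin-transferred compound for 48 h at 37 °C; ATP-based luminescence after 10 min room-temperature reagent incubation reported viability.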
HT1080NT lethal = qHTS for induction of synthetic lethality in tumor cells producing 2HG: qHTS for the HT-1080-NT fibrosarcoma cell line; HT-1080-NT fibrosarcoma viability, CellTiter-Glo ATP luminescence, 48 h; Potency, µM (top dose mostly 46.1 µM), without a hit: at the highest dose activity, negative = less viability, actives largely listed as cytotoxic; 360,000 tested, 1.6% active; AID 686970, 2013;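 also: NT is the 2HG producing partner of a matched IDH1 knockdown line; 0% = DMSO-treated cells and -100% = media-only wells without cells; nearly all actives have a fitted effect of over 55% in size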
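750 cells/well, RPMI + 5% FBS; 2 h settle, compound pin-transfer, 48 h at 37 degrees C. CellTiter-Glo 10 min RT, luminescence. Normalized to DMSO and media-only wells.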
MCF10A rereplic = A quantitative high throughput screen for small molecules that induce DNA re-replication in MCF 10a normal breast cells | MCF 10A DNA re-replication, Hoechst nuclear intensity, 48 h | Potency, µM (doses to about 46.1 µM), without a hit: top-dose activity, positive = re-replication, usual class: activators | 350,000 tested, 2.9% active | AID 624296, 2012; also: % of control where 0% means no effect; nearly all actives have a fitted effect of over 50% in size
KB-3-1 cytotox = qHTS assay for MDR1-selective chemotherapeutics: Primary screen using the parental adenocarcinoma cell KB-3-1; KB-3-1 viability, CellTiter-Glo ATP luminescence, 72 h; Potency, µM (series often up to 46.1 µM), most hits filed as cytotoxic; 400,000 tested, 1.4% active; also: % is scaled to controls: 0 for no effect and ±100 for the full control effect; nearly all actives have a fitted effect of over 60% in size
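Cytotoxicity in the drug-sensitive parental line KB-3-1 was scored as loss of CellTiter-Glo luminescence following 72 h incubation with compound. Values come from curve fitting of normalized concentration-response data.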
KB-V1 cytotox = qHTS assay for MDR1-selective chemotherapeutics: Primary screen using the drug-selected MDR subline cells KB-V1; KB-V1 MDR cells viability, CellTiter-Glo, 72 h; Potency, µM (titrated, usually from 46.1 µM), usual class: cytotoxic; 400,000 tested, 3.4% active; AID 1347076, 2019; also: % is scaled to controls: 0 for no effect and ±100 for the full control effect; nearly all actives have a fitted effect of over 60% in size
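qHTS viability screen in drug-selected KB-V1 MDR cells: 72 h compound treatment at 37 degrees C, ATP luminescence end point.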
Numbers without * were called inactive; i = inactive; ? = inconclusive; . = no result shown; [ ] = another dose, or the depositor's remark. This is a sample that favours compounds with a hit; in the whole collection about 7.9% have one here. Calls follow the shape of the dose curve; as a rule, active = well fitted curve in the direction sought with a large enough effect; inconclusive = small, poorly fitted or top-dose-only effect, or another doubt; inactive = no such curve, though single readings can be large; an effect the other way counts as inactive or inconclusive. Potency is read from the fitted curve at half-maximal effect.

SMILES	SW480 rerep	HT1080 IDH1KD tx	HT1080NT lethal	MCF10A rereplic	KB-3-1 cytotox	KB-V1 cytotox
Cc1cc(N2C(=O)C3C4c5ccccc5C(c5ccccc54)C3C2=O)no1 (stereo unspecified)	6.2%	2.6%	7.8%	?	i	8.2µM*
COc1ccc(CNC(=O)CCC(=O)Nc2nnc(CC(C)C)s2)cc1	2.91µM*	2.5%	-4.9%	0.0%	i	i
Cc1cc(C)c(C#N)c(SCCS(=O)(=O)Cc2ccc(Cl)cc2)n1	-0.3%[9.22 µM]	-14.0%	?	3.2%	?	i
COc1ccc(OC)c2sc(NC(=O)CCS(=O)(=O)c3ccccc3)nc12	3.7%	5.0%	5.6%	20.6µM*	?	i
Cn1c(CSCc2ccc(F)cc2)nnc1SCC(=O)N1CCN(c2ccccc2)CC1	-4.8%	-20.5%	-23.2%	2.6%	?	16.4µM*
COc1ccccc1-n1c(SCC(=O)c2ccc(O)cc2O)nc2cc([N+](=O)[O-])ccc21	-5.8%	?	?	?	i	16.4µM*
COc1ccc(CC(N)c2csc(NC(=O)c3cc(C(C)(C)C)oc3C)n2)cc1 (stereo unspecified)	.	20.6µM*	20.6µM*	.	?	i
Cn1c(=O)[nH]c(=O)c2c1nc(Br)n2C/C=N/Nc1ccccc1	9.6%	5.8µM*	3.66µM*	?	16.4µM*	i
COCCN(CC(=O)Nc1cccc(C)c1C)C(=O)C1CCN(S(=O)(=O)c2ccccc2)CC1	-3.3%	-11.6%	-5.9%	0.7%	i	9.2µM*
COc1ccc(C(=O)OCC(=O)Nc2ncc([N+](=O)[O-])s2)cc1OC	-17.0%	-3.1%	-0.7%[9.24 µM]	0.1%	i	?
COc1ccc2c(c1)N(C[C@H](C)CN(C)C)c1ccccc1S2	?	20.6µM*	23.1µM*	-1.1%	i	?
O[C@@H]1[C@@H](O)C=C2CCN3Cc4cc5c(cc4[C@H]1C23)OCO5 (stereo partly specified)	?	5.8µM*	1.84µM*	1.5%	8.2µM*	5.17µM*
O=C(c1ccc2c3c(cccc13)CC2)C1CCCN(Cc2ccncc2)C1 (stereo unspecified)	?	-6.1%	13µM*	?	i	?
CSc1ccc(CSCC(=O)N2CCN(S(=O)(=O)c3ccc(C)cc3C)CC2)cc1	-1.0%	-2.3%	-4.3%	11.1%	?	?
O=[N+]([O-])c1ccc(NN=Cc2ccco2)nc1	5.0%	-23.1%	-5.3%	27.0%	i	i
Cc1ccc(-c2nn3c(C)nnc3s2)cc1NCc1c(F)cccc1Cl	-7.1%	?	?	6.2%	i	i
CCOC(=O)C1(CCOc2ccccc2)CCN(Cc2cccn2-c2ncccn2)CC1	12.4%	-19.0%	-2.8%	-3.5%	i	i
CC(C)(O)C#Cc1ccc(C(=O)N2CCN(c3ccccc3)CC2)cc1	3.26µM*	3.5%	0.6%	?	i	i
COc1ccc(N2C(=O)CSC23C(=O)N(Cc2cccc(C(F)(F)F)c2)c2ccccc23)cc1 (stereo unspecified)	.	.	.	.	i	?
CC1CC(=O)N(c2ccc(NCCc3ccc(O)cc3)c([N+](=O)[O-])c2)C1=O (stereo unspecified)	-10.4%	-15.9%	-3.5%	?	i	?
C=CCN1C(=O)/C(=C/c2ccc(OC(C)=O)c(OCC)c2[N+](=O)[O-])SC1=S	23.3%	20.6µM*	9.2µM*	3.66µM*	?	?

From PubChem BioAssay
